Compounds with a hit are over-represented: about 9.4% of the library has one in this group of screens.
Pf growth 96h = P. falciparum growth inhibition at 96 hour, primary screen for plastid delayed-death inhibitors | Potency, µM (series often up to 28.7 µM), for the others: at the top dose activity change, negative = inhibition, hits mostly inhibitors | P. falciparum luciferase reporter growth, 96 h | actives 6.9% (n = 320,000) | AID 504834; further: on the % scale 0 is the no-effect control and ±100 the full control effect
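Readout is luminescence from an integrated firefly luciferase in P. falciparum. Red cells, 2% hematocrit and 0.05% parasitemia final, were cultured with compound through two parasite generations (96 hours) at 37 C, 5% CO2.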
SARS PLP yeast = SARS-CoV PLP inhibition in yeast; actives 0.19% (n = 330,000); Potency, µM (series often up to 32.9 µM), inactives show at the highest dose activity, positive = growth rescue, actives largely listed as activators; S. cerevisiae expressing SARS-CoV PLpro, growth rescue; calls by dose curve; further: 0% is about no effect; nearly all actives have a fitted effect of over 55% in size
Pf growth 48h = inhibits P. falciparum growth in the first generation, 48 h; P. falciparum luciferase growth in erythrocytes, 48 h; actives 5.9% (n = 310,000); Potency, µM (titrated, usually from 28.7 µM), inactives show top-dose activity change, negative = inhibition, actives largely listed as inhibitors; further: on the % scale 0 is the no-effect control and ±100 the full control effect
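Erythrocytes infected with P. falciparum carrying an integrated firefly luciferase reporter (2% hematocrit, 0.1% parasitemia final) were exposed to compounds in RPMI 1640 with 0.5% Albumax at 37 C, 5% CO2. Growth inhibition was scored as reduced luminescence.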
AMA1-RON2 inh = disrupts binding of P. falciparum AMA1 to RON2 | AlphaScreen AMA1-biotinylated RON2 peptide binding | Potency, µM (highest dose often 58.2 µM), inactives show at the highest dose activity change, negative = inhibition, actives largely listed as inhibitors | actives 0.2% (n = 360,000) | AID 720542;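 further: 0% = vehicle wells and -100% = peptide control; nearly all actives have a fitted effect of over 45% in size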
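AMA1 (3D7) with his tag at 25 nM final met compounds first, then biotinylated RON2 peptide at 25 nM; detection used donor plus acceptor beads, 10 µg/mL apiece, read by AlphaScreen after 30 min at room temperature.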
The depositor's hits bear a star; u = inconclusive; x = no result given; [ ] = dose if it differs, or a comment. Unless noted, the call rests on the fitted dose curve; in most records, active means well fitted curve in the direction sought with a large enough effect; inconclusive means small, poorly fitted or top-dose-only effect, or another doubt; inactive means no such curve, though single readings can be large; an effect the other way counts as inactive or inconclusive. Potency means the concentration at half of the fitted maximal effect.

SMILES	Pf growth 96h	SARS PLP yeast	Pf growth 48h	AMA1-RON2 inh
FC(F)(F)c1cccc(Sc2nc(-c3ccccc3)nnc2C(F)(F)F)c1	u	5%	12µM*	11%
Cc1ccc(S(=O)(=O)N(C)C)cc1NC(=O)COC(=O)/C(=C/c1ccc(F)cc1)c1cccs1	-3%	-2%	2%	-22%
O=C(CNC(=O)c1ccccc1F)OCc1csc(-c2ccccc2)n1	52%	-6%	77%	0%
COc1ccccc1Nc1nc(-c2sc(NC(=O)c3ccco3)nc2C)cs1	9.3µM*	-11%	12µM*	-11%
COCCN1Cc2cccc(C(=O)Nc3cccc(-c4nc5ccccc5[nH]4)c3)c2C1=O	u	-8%	1.9µM*	-9%
CCOc1ccc(/C(C)=N/N2C(=O)C(CC(=O)Nc3ccc(OC)cc3[N+](=O)[O-])SC2=Nc2cccc(C)c2C)cc1 (centres undefined)	2.3µM*	2%	2.1µM*	-23%
Cc1ccc2c(C)c(C(=O)NCC3CCOCC3)oc2c1C	x	x	x	-13%
Cc1ccccc1Nc1ccc2nonc2c1[N+](=O)[O-]	6.6µM*	-3%	12%	-6%
S=C(Nc1ccccc1)N1CCn2c1nc1ccccc12	2.6µM*	5%	5%	40%
Cc1nn(-c2c(Cl)cc(Cl)cc2Cl)c(=O)c2ccccc12	13µM*	-4%	x	-10%
CCOc1cccc(OCCCCn2cnc3ccccc3c2=O)c1	-13%	1%	-9%	-21%
O=C(c1ccc(Br)o1)N1CCN(Cc2ccccc2Cl)CC1	u	x	12µM*	-10%
CCOC(=O)C1=C(CC)Nc2ccccc2N=C1NC(=O)CCN1C(=O)C2CCCCC2C1=O (centres undefined)	-19%	2%	-9%	0%
COC(=O)c1cccc(C23CC4(C2)[C@H](CN(C)[C@@H]4c2ccccc2)C3c2ccc(C(F)(F)F)cc2)c1 (some centres undefined)	u	-3%	9.3µM*	-19%
O=C(OCc1nc2ccccc2s1)c1cccc(N2C(=O)CCC2=O)c1	44%	2%	3%	2%
Cc1cc(C)cc(NC(=O)CSc2nnc(-c3ccc(S(=O)(=O)N4CCCC4)cc3)o2)c1	5.2µM*	-1%	u	47%
CC(=O)N(CCP(=O)(c1ccccc1)c1ccccc1)Cc1ccco1	9.3µM*	0%	-9%	-9%
COc1ccccc1/C=N/N1C(=O)C(CC(=O)Nc2ccc([N+](=O)[O-])cc2OC)SC1=Nc1cccc(C)c1C (centres undefined)	u	1%	3.7µM*	x
Cc1cc(/C=C2\SC(=S)NC2=O)c(C)n1-c1ccccc1	-7%	-1%	112%	-24%
Cc1ccc(-c2cc([C@H]3[C@H]4C=CC[C@@H](C)[C@@H]4C(=O)N3Cc3ccccc3)ccc2F)cc1	u	-3%	10µM*	-1%
CC1CCCCC1NC(=O)c1ccc(S(=O)(=O)NNC(=O)c2ccncc2)cc1 (centres undefined)	-11%	3%	2.1µM*	9%
C=CCc1cccc(CNc2ccc(Br)cc2)c1O	u	-4%	12µM*	7%
O=C(NC(=S)N1CCN(c2ccc([N+](=O)[O-])cc2Cl)CC1)c1ccco1	u	u	-20%	39%
COc1ccc(CCn2c(=N)c(C(=O)NC3CCCC3)cc3c(=O)n4ccccc4nc32)cc1OC	3.3µM*	27%	4.1µM*	6%
O=C(NCCN1CCN(c2ccccc2)CC1)c1cccn2c(=O)c3ccccc3nc12	36%	17%	3%	11%
SMILES	Pf growth 96h	SARS PLP yeast	Pf growth 48h	AMA1-RON2 inh
Cc1nc2ccccc2c(=O)n1NC(=O)c1ccc([N+](=O)[O-])cc1Cl	u	-5%	14%	7%
COc1ccc(C)cc1NC(=O)NNS(=O)(=O)c1ccc(NC(C)=O)cc1	44%	20%	0%	0%
Cc1ccc(CN2CCN(Cc3cn(C)nc3C)CC2CCO)o1 (centres undefined)	-53%	0%	3%	-13%
CC1CCN(CC(=O)Nc2nn(-c3ccccc3)nc2C(N)=O)CC1	36%	1%	-5%	64%
O=C(Nc1ccc(S(=O)(=O)N2CCCCC2)cc1)C1CCCN(C(=O)c2ccc(Cl)cc2)C1 (centres undefined)	12µM*	23%	u	10%
CCOc1ccc(NC(=O)Nc2cccc(C(=O)O)c2)cc1	31%	-6%	24%	-8%
CCOc1ccc(NC(=O)CC2SC(N)=NC2=O)c([N+](=O)[O-])c1 (centres undefined)	11%	0%	18%	9%
FC(F)(F)c1nnc(-c2ccccc2)nc1Sc1ccc(Cl)cc1	-1%	7%	u	0%
Cc1ccc(NC(=S)N(Cc2ccco2)C(C)c2cccs2)c(Cl)c1 (centres undefined)	u	-3%	10%	18%
CCc1ccc(-c2nc(CS(=O)CC(=O)NC3CCCCCC3)c(C)o2)cc1 (centres undefined)	8.3µM*	x	21%	1%
COc1ccc(NC(=O)CCCN2C(=O)CN(C)C2=O)c(OC)c1	u	-11%	u	-7%
CC(=O)c1ccc(OCc2cc(C(=O)N(C)Cc3ccccn3)no2)cc1	10µM*	0%	7%	8%
CCOc1ncccc1C(=O)OCC(=O)NC(=O)c1ccccc1	68%	6%	10%	-4%
CCOC(=O)c1c(CN2CCN(C)CC2)oc2ccc(OC)cc12	u	1%	-2%	-4%
O=C(c1ccc(-n2cncn2)c([N+](=O)[O-])c1)N1CCN(c2cccc(Cl)c2)CC1	-25%	-6%	4%	1%
COc1cccc(C(C(=O)NC2CCCCC2)N(C(=O)Cc2cccs2)c2ccc(-n3cnnn3)c(OC)c2)c1 (centres undefined)	5%	1%	10µM*	-4%
O=C(CNCCC1=CCCCC1)Nc1ccccc1N1CCCCC1	12%	-2%	13µM*	-2%
O=C(Nc1ccc(Cl)cc1)ON=C1CCCC1	u	-89%	12µM*	-13%
Cn1c(=O)c2c(nc(CN3CCN(c4ccccc4)CC3)n2CCN2CCOCC2)n(C)c1=O	-4%[5.75 µM]	0%	-22%	8%
CCCCOC(=O)c1cc(=O)[nH]c2ccccc12	12µM*	-3%	6%	1%
CCCCN1C(N)=NC[C@H]1Cc1ccc(O)cc1	4.7µM*	0%	9.3µM*	2%
O=C1c2ccccc2NC(c2cccc(F)c2)N1Cc1ccccc1 (centres undefined)	33%	-5%	-25%	36%
O=C(CC1COc2ccccc2O1)NC1CCCCC1 (centres undefined)	2%	-1%	36%	-2%
O=C(COc1ccccc1Cl)Nc1ccc(C(=O)O)cc1NC(=O)COc1ccccc1Cl	6.6µM*	3%	1%	-24%
C[C@@H]1C[C@H]2[C@@H]3C[C@H](F)C4=CC(=O)C(Cl)=C[C@]4(C)[C@@]3(F)[C@@H](O)C[C@]2(C)[C@@]1(O)C(=O)CO	x	2%	x	x
Cc1cc(C)c(-c2cc(C(=O)Nc3c(C)n(C)n(-c4ccccc4)c3=O)[nH]n2)c(O)c1	60%	-1%	-10%	71%
COc1ccc(Nc2nc(-c3cccs3)cs2)cc1	0.52µM*	6%	316%	-4%
COCCC(=O)N1CCC(Oc2ccc(C(=O)N(C)CCCC3CCCC3)cc2)CC1	u	-4%	u	11%
CC(=O)Nc1ccc2nc(C)n(Cc3ccc(Cl)cc3)c(=O)c2c1	-3%	-28%	5%	-6%

Screening results as filed in PubChem.
